Laboratory results as given in PubChem BioAssay (NCI).
This is part of a sample that, as a whole, favours compounds with a hit. Of some 83,000 tested, about 20% had one in any assay.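 96-well plates, one dose, 48 hours. Percent growth reported; active if below 10.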 The source made the active and inactive calls.

System: MDA-MB-468 breast
Assay: NCI-60 one-dose screen, 48 h (100 = growth as untreated, 0 = no growth, -100 = all killed)
Settings: 10 µM unless noted

Compound	growth
CCOC(=O)c1sc(N)nc1-c1ccccc1	97.4% (inactive)
COc1ccc(-c2nc3c(c(-c4ccc(Cl)cc4)nn3-c3ccccc3)c(-c3ccccc3)c2C#N)cc1	108% (inactive)
CN(CCOc1ccc(CC2SC(=O)NC2=O)cc1)c1ccccn1 (configuration not stated)	100% (inactive)
O=C(O)c1ccc(CNc2ccc(C(=O)CCl)cc2)cc1	63.8% (inactive)
CCN(CC)CC(O)CNc1c2ccc(Cl)cc2nc2ccc(OC)cc12 (configuration not stated)	-48.3% (active)
O=C(Nc1cccc(Oc2nnc(Cl)c3ccccc23)c1)Nc1ccc(Cl)c(C(F)(F)F)c1	-44.8% (active)
O=C1Nc2ccc(F)cc2/C1=C\c1c(-c2ccccc2)nc2ccccn12	35.6% (inactive)
COc1ccc(CN2c3ccccc3Sc3ccccc32)cc1F	-0.673% (active)
COc1ccccc1/C=C/C(=O)Nc1ccc(F)cc1	105% (inactive)
CC/C=C\C[C@H](O)C/C=C1/C(=O)C=C[C@@H]1C/C=C\CCCCO	16.5% (inactive)
CC(C)c1cc(C(C)C)c(S(=O)(=O)Oc2ccc(NC(=O)c3ccc(Cl)cc3)cc2)c(C(C)C)c1	8.01% (active)
O=C(Nc1ccc(F)c(Cl)c1)Nc1ccc(Cl)c(Cl)c1	9.54% (active)
